Assay in all cases: DAPPL (digital affinity profiling via proximity ligation, sequencing); 10 mM Tris-HCl pH 7.5, 50 mM NaCl, 1 mM DTT, 4% glycerol, room temperature, 30 min; GST-TFs on glutathione beads, 16-mer random dsDNA library, 0.1% formaldehyde crosslink after washing; high values mean tight binding
The target of one test is T1, FEV (Homo sapiens, UniProt Q99581 1-238).
T1 sequence: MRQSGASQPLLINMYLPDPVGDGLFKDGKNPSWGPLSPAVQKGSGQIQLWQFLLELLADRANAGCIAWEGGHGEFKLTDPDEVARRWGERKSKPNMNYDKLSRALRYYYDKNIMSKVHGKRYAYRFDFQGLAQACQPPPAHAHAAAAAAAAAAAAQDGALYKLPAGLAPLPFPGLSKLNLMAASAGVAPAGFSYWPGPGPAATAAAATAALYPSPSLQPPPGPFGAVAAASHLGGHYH
The note with it: protein: recombinant; tags: N-terminal GST; dsDNA, one strand shown. In outline:
(§1)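 Human transcription factors were made in yeast as GST fusions, captured on glutathione beads and barcoded with DNA. With a tag-only sample included, the pool was incubated with 200 nmole of a random double-stranded 16-mer DNA library in Tris/NaCl/DTT/glycerol buffer at room temperature for 30 min, then crosslinked with 0.1% formaldehyde after washing, ligated by proximity, amplified and sequenced. For binding signal, each hexamer's read frequency for a factor is divided by its frequency for the tag-only sample.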

The target of another test is ETV5 (Homo sapiens, UniProt P41161 1-510). The note with it: protein: recombinant; tags: N-terminal GST; dsDNA, one strand shown. In outline: as §1
Sequence of ETV5 (P41161 whole entry): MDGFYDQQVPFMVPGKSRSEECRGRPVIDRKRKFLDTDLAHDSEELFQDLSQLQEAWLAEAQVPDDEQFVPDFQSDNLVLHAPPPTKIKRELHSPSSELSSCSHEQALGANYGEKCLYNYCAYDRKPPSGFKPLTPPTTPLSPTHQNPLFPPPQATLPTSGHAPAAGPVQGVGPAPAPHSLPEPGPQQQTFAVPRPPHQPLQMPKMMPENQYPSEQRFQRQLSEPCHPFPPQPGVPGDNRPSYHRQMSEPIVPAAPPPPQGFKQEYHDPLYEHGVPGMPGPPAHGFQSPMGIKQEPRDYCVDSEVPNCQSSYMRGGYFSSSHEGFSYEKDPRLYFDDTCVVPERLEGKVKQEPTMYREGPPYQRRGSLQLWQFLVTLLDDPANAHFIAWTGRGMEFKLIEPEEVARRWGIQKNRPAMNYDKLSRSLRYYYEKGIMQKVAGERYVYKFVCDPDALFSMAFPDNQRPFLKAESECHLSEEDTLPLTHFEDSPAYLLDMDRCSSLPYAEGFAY
The next test concerns the target HSF1 (Homo sapiens, UniProt Q00613 1-529). The following applies: protein: recombinant; tags: N-terminal GST; chain copies: 3; dsDNA, one strand shown. In outline:
as §1

Another test deals with T2, SPIC (Homo sapiens, UniProt Q8N5J4 1-248).
T2 sequence: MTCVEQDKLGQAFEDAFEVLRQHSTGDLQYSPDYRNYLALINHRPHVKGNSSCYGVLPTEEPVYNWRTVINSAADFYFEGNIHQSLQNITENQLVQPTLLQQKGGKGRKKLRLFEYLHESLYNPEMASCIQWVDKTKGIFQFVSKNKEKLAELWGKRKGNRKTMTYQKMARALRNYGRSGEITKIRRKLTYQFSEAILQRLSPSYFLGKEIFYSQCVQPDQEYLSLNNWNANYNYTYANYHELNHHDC
The note with it: protein: recombinant; tags: N-terminal GST; dsDNA, one strand shown. In outline: as §1

For the next test, the target named is ELF4 (Homo sapiens, UniProt Q99607 1-663). The note with it: protein: recombinant; tags: N-terminal GST; dsDNA, one strand shown. In outline:
as §1

A further test concerns the target T3, ELK4 (Homo sapiens, UniProt P28324-2 1-405).
T3 sequence: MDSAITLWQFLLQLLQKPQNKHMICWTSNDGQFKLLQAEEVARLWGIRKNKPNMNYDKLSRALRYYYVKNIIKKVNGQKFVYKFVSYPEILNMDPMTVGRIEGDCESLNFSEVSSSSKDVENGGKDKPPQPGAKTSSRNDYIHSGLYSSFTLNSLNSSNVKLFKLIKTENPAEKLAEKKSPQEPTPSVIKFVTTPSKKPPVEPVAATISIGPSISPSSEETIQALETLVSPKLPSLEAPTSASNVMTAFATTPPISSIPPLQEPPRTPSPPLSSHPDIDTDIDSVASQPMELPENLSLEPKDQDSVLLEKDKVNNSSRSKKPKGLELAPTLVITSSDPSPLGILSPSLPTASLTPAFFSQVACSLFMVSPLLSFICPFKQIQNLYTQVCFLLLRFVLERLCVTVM
The note with it: protein: recombinant; tags: N-terminal GST; dsDNA, one strand shown. In outline:
as §1

The target in a further test is T4, ETV2 (Homo sapiens, UniProt O00321 1-342).
T4 sequence: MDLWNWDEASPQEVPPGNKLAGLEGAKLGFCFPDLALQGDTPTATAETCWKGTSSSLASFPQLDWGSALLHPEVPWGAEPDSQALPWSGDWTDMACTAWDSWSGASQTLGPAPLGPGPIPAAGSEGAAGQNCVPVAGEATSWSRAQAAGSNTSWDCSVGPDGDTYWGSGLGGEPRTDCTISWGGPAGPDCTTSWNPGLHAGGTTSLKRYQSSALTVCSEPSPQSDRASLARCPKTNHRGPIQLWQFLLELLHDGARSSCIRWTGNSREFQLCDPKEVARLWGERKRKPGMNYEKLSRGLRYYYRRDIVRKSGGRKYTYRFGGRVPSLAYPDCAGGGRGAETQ
The note with it: protein: recombinant; tags: N-terminal GST; dsDNA, one strand shown. In outline:
as §1

The next test concerns the target T5, ELF3 (Homo sapiens, UniProt P78545 1-371).
T5 sequence: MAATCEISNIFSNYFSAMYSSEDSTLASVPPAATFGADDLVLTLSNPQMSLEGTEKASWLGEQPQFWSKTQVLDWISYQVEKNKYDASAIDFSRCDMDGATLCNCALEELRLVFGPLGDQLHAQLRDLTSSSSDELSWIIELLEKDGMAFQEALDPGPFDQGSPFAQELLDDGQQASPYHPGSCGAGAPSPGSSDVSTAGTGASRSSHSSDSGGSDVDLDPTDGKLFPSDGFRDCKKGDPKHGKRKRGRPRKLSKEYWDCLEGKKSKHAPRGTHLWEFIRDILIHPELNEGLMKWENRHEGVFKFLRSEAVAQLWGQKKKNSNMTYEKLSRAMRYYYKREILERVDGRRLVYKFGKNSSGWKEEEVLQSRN
The note with it: protein: recombinant; tags: N-terminal GST; dsDNA, one strand shown. In outline:
as §1

The target in the next test is CRX (Homo sapiens, UniProt O43186 1-299). The note with it: protein: recombinant; tags: N-terminal GST; dsDNA, one strand shown. In outline:
as §1

Another test addresses ETV1 (Homo sapiens, UniProt P50549 1-477). The following applies: protein: recombinant; tags: N-terminal GST; dsDNA, one strand shown. In outline:
as §1

A further test concerns the target T6, ERF (Homo sapiens, UniProt P50548 1-548).
T6 sequence: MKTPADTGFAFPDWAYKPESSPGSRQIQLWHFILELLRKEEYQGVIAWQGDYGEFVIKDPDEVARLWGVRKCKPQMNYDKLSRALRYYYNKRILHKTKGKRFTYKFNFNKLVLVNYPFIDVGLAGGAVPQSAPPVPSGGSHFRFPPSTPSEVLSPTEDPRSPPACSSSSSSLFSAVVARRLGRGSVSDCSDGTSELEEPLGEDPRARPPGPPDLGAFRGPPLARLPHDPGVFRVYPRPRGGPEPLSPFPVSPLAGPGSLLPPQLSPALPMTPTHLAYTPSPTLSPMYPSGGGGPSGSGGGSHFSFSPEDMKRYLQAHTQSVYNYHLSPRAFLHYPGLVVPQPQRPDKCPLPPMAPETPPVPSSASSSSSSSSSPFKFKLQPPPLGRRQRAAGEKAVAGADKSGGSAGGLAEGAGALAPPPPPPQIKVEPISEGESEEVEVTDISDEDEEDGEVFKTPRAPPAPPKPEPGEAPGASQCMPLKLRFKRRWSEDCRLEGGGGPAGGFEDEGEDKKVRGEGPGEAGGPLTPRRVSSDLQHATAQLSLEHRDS
The following applies: protein: recombinant; tags: N-terminal GST; dsDNA, one strand shown. In outline:
as §1

A further test has as its target T7, ETV3L (Homo sapiens, UniProt Q6ZN32 1-361).
T7 sequence: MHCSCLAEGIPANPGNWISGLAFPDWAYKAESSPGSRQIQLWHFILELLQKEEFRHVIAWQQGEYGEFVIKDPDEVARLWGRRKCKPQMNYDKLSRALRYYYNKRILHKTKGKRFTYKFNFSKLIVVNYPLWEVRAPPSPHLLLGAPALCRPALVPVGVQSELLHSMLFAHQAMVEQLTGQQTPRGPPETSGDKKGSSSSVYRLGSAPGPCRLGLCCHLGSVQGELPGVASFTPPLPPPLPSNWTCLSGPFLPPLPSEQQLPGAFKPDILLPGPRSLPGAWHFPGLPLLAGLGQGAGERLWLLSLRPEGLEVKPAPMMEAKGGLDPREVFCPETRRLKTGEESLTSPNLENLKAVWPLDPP
The note with it: protein: recombinant; tags: N-terminal GST; dsDNA, one strand shown. In outline:
as §1

The next test has as its target T8, ETS2 (Homo sapiens, UniProt P15036 1-469).
T8 sequence: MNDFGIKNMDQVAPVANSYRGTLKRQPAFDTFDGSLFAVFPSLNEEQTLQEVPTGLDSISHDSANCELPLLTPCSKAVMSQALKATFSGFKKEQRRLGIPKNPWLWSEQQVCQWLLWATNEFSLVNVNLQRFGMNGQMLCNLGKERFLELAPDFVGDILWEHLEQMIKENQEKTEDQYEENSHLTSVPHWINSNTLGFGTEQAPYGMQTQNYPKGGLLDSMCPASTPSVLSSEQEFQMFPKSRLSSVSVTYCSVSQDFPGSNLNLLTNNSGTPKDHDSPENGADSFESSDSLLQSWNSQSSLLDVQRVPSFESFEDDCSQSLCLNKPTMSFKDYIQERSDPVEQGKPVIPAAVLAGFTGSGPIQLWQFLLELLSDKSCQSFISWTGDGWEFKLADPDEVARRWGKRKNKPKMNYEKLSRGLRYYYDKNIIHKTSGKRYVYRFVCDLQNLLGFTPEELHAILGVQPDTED
The following applies: protein: recombinant; tags: N-terminal GST; dsDNA, one strand shown. In outline: as §1

Another test has as its target T9, SPDEF (Homo sapiens, UniProt O95238 1-335).
T9 sequence: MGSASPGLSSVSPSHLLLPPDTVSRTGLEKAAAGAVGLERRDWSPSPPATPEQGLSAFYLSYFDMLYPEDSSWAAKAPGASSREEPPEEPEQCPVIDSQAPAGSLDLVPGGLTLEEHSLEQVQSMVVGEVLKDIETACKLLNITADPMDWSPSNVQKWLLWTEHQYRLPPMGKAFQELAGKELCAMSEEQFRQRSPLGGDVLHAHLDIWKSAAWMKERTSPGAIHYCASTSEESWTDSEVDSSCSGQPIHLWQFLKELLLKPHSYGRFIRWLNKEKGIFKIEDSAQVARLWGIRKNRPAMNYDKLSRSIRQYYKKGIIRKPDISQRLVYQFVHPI
The following applies: protein: recombinant; tags: N-terminal GST; dsDNA, one strand shown. In outline:
as §1

Another test has as its target T10, ETV7 (Homo sapiens, UniProt Q9Y603 1-341).
T10 sequence: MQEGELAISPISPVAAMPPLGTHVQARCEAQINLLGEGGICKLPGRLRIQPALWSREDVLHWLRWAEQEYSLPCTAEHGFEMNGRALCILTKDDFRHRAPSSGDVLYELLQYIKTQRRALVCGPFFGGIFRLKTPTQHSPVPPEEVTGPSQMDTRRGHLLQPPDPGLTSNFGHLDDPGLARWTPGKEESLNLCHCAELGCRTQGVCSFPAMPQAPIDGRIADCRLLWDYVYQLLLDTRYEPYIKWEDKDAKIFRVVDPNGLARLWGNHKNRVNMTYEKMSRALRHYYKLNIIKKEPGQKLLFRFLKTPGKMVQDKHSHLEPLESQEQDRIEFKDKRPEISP
The following applies: protein: recombinant; tags: N-terminal GST; dsDNA, one strand shown. In outline: as §1

The target in another test is T11, ELF5 (Homo sapiens, UniProt Q9UKW6-2 1-255).
T11 sequence: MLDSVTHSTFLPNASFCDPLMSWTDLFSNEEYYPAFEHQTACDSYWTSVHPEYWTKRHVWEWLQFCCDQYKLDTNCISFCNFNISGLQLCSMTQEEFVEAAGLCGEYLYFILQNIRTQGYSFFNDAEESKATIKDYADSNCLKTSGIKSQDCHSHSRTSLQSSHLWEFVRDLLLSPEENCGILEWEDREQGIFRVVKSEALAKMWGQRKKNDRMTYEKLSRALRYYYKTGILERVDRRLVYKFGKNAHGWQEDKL
The following applies: protein: recombinant; tags: N-terminal GST; dsDNA, one strand shown. In outline:
as §1

In a further test the target is T12, ETV3 (Homo sapiens, UniProt P41162-2 1-143).
T12 sequence: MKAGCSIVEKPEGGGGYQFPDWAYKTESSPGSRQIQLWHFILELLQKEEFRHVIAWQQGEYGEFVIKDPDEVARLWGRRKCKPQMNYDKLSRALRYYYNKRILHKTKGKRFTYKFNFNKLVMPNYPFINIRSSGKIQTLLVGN
The following applies: protein: recombinant; tags: N-terminal GST; dsDNA, one strand shown. In outline: as §1

The target of another test is ETV6 (Homo sapiens, UniProt P41212 1-452). The note with it: protein: recombinant; tags: N-terminal GST; dsDNA, one strand shown. In outline: as §1
Sequence of ETV6 (P41212 whole entry): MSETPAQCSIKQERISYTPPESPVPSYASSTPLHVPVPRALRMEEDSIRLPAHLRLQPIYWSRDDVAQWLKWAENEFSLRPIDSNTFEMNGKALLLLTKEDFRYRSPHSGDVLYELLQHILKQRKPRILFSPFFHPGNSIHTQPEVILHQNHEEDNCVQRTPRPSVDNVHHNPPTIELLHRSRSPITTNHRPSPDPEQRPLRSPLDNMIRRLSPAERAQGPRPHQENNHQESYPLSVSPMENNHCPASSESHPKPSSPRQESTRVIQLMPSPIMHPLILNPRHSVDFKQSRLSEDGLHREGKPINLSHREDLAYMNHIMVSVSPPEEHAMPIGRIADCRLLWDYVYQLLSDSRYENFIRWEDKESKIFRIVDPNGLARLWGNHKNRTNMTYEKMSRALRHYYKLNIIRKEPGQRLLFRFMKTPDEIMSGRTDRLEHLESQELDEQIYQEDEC

Sequence of ETV1 (P50549 whole entry): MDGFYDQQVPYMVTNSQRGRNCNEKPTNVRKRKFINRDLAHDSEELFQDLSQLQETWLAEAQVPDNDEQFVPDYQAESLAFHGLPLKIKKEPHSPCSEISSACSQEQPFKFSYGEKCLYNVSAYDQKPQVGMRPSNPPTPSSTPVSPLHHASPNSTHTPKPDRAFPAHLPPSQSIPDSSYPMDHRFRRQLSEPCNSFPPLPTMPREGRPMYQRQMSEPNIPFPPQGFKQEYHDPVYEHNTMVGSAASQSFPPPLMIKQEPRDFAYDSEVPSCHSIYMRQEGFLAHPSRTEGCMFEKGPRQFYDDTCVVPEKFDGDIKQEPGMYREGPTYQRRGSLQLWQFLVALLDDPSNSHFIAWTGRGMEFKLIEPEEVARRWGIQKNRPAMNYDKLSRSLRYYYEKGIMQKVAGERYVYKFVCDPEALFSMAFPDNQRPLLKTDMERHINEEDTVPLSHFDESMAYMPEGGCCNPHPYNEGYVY
Sequence of HSF1 (Q00613 whole entry): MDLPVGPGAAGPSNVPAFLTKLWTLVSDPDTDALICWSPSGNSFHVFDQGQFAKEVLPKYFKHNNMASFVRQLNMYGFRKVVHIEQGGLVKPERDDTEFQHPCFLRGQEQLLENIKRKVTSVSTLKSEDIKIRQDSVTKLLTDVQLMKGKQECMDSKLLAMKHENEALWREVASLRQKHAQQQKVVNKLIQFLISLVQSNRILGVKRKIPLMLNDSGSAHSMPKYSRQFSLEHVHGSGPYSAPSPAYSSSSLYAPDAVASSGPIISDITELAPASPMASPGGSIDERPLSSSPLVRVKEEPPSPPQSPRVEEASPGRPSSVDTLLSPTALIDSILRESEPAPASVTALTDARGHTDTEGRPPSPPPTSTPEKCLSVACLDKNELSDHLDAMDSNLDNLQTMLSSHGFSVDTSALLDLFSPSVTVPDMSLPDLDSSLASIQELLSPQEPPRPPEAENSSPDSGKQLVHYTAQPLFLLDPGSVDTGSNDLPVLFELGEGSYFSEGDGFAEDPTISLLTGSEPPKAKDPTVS
Sequence of CRX (O43186 whole entry): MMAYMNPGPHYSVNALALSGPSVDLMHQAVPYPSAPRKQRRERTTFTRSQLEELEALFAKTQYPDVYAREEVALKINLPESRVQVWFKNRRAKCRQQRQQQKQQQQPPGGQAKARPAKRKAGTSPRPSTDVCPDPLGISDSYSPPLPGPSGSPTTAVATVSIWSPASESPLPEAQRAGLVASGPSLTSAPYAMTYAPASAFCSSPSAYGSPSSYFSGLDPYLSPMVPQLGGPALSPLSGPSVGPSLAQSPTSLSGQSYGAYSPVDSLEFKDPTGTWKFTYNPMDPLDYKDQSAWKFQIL
Sequence of ELF4 (Q99607 whole entry): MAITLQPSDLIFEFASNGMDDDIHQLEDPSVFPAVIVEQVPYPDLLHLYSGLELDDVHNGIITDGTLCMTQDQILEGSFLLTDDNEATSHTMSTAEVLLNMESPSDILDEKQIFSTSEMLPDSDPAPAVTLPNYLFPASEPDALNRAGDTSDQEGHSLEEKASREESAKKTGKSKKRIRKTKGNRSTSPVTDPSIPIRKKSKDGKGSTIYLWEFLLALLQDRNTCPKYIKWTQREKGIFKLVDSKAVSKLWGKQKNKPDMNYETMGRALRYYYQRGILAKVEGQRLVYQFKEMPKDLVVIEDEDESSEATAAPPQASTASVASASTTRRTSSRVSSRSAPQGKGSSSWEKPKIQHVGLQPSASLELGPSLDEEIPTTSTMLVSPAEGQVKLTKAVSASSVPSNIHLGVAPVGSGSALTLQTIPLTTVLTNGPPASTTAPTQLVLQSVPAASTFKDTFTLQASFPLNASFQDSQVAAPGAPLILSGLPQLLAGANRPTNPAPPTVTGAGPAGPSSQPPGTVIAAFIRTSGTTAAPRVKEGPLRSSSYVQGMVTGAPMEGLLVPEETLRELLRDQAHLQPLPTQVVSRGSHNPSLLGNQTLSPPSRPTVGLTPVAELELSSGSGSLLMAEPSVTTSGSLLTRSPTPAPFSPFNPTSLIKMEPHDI

Consider TTTCCC, for which the binding signal is 1.61 fold enrichment (6-mer frequency, TF over GST control) with FEV; 1.93 fold enrichment (6-mer frequency, TF over GST control) with ETV5; 1.57 fold enrichment (6-mer frequency, TF over GST control) in the test with HSF1; 1.87 fold enrichment (6-mer frequency, TF over GST control) in the test with SPIC; 1.77 fold enrichment (6-mer frequency, TF over GST control) with ELF4; 1.47 fold enrichment (6-mer frequency, TF over GST control) in the test with ELK4. Moreover, the binding signal in the test with ETV2 was 1.58 fold enrichment (6-mer frequency, TF over GST control); with ELF3, 1.43 fold enrichment (6-mer frequency, TF over GST control); with CRX, 1.43 fold enrichment (6-mer frequency, TF over GST control); with ETV1, 1.6 fold enrichment (6-mer frequency, TF over GST control); in the test with ERF, 1.57 fold enrichment (6-mer frequency, TF over GST control); with ETV3L, 1.7 fold enrichment (6-mer frequency, TF over GST control). Besides, the binding signal with ETS2 was 1.71 fold enrichment (6-mer frequency, TF over GST control); with SPDEF it was 1.45 fold enrichment (6-mer frequency, TF over GST control); with ETV7, 1.65 fold enrichment (6-mer frequency, TF over GST control); with ELF5, 2.51 fold enrichment (6-mer frequency, TF over GST control); with ETV3, 1.75 fold enrichment (6-mer frequency, TF over GST control); with ETV6, 1.97 fold enrichment (6-mer frequency, TF over GST control).

The record behind these values is paper PMC7862700, “An all-to-all approach to the identification of sequence-specific readers for epigenetic DNA modifications on cytosine”.
